From PubChem BioAssay AID1159580 (chemical genetic matrix, 2015)
Among all 5,500 compounds or so, about 2,000 (36%) were called active. Another 18% or so got no clear call; they are omitted. Rule as the data show it: active = normalized growth mostly below about 0.91 (no sharp cut-off); inconclusive = no clear call, values can overlap the other calls; inactive = mostly above about 0.92. This is one part of the list.

Assay: chemical genetic growth profiling, strain panel (AID 1159580);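 also: tested at 20 µM; growth read once vehicle control cultures reached saturation at 30 °C; 1 = growth at the plate median or of vehicle wells; lower values mean less growth of the strain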
Conditions: growth OD

Measured: normalized growth

O=C(O)CCCOc1ccc(Cl)cc1Cl
active: S. cerevisiae deletion strains, locus YLR113W, strain HOG1, active compounds read low 0.584 | S. cerevisiae deletion strains, locus YLR262C, strain YPT6 (second series), active compounds read low 0.792 | S. cerevisiae deletion strains, locus YMR231W, strain pep5, active compounds read low 0.92 | S. cerevisiae deletion strains, locus YNL183C, strain NPR1, active compounds read low 0.731 | S. cerevisiae deletion strains, locus YNL322C, strain KRE1 (second series), active compounds read low 0.882 | S. cerevisiae deletion strains, locus YOR231W, strain MKK1, active compounds read low 0.796 | S. cerevisiae deletion strains, locus YPL256C, strain CLN2, active compounds read low 0.756
inactive: S. cerevisiae deletion strains, locus YJR075W, strain HOC1, active compounds read low 0.999 | S. cerevisiae deletion strains, locus YKL009W, strain mrt4, active compounds read low 0.967 | S. cerevisiae deletion strains, locus YKL068W, active compounds read low 0.986 | S. cerevisiae deletion strains, locus YKL085W, strain MDH1 (second series), active compounds read low 0.984 | S. cerevisiae deletion strains, locus YKL085W, strain MDH1, active compounds read low 0.984 | S. cerevisiae deletion strains, locus YKL160W, strain elf1, active compounds read low 0.953 | S. cerevisiae deletion strains, locus YKL190W, strain CNB1, active compounds read low 0.982 | S. cerevisiae deletion strains, locus YKR001C, strain vps1, active compounds read low 0.996 | S. cerevisiae deletion strains, locus YKR026C, strain gcn3, active compounds read low 0.926 | S. cerevisiae deletion strains, locus YKR091W, strain srl3, active compounds read low 0.955 | S. cerevisiae deletion strains, locus YLL001W, strain dnm1, active compounds read low 0.94 | S. cerevisiae deletion strains, locus YLL026W, active compounds read low 0.945 | S. cerevisiae deletion strains, locus YLL041C, strain sdh2, active compounds read low 0.951 | S. cerevisiae deletion strains, locus YLR027C, strain aat2, active compounds read low 0.96 | S. cerevisiae deletion strains, locus YLR039C, strain RIC1, active compounds read low 0.965 | S. cerevisiae deletion strains, locus YLR058C, strain SHM2, active compounds read low 0.999 | S. cerevisiae deletion strains, locus YLR102C, strain apc9, active compounds read low 1.03 | S. cerevisiae deletion strains, locus YLR221C, strain rsa3, active compounds read low 0.949 | S. cerevisiae deletion strains, locus YLR258W, strain gsy2, active compounds read low 0.943 | S. cerevisiae deletion strains, locus YLR262C, strain YPT6, active compounds read low 0.976 | S. cerevisiae deletion strains, locus YLR268W, strain sec22, active compounds read low 1.02 | S. cerevisiae deletion strains, locus YLR320W, strain mms22, active compounds read low 0.955 | S. cerevisiae deletion strains, locus YLR330W, strain CHS5, active compounds read low 0.995 | S. cerevisiae deletion strains, locus YLR342W, strain FKS1 (second series), active compounds read low 0.997 | S. cerevisiae deletion strains, locus YLR342W, strain FKS1, active compounds read low 0.922 | S. cerevisiae deletion strains, locus YLR357W, strain rsc2, active compounds read low 0.888 | S. cerevisiae deletion strains, locus YLR370C, strain arc18, active compounds read low 0.936 | S. cerevisiae deletion strains, locus YLR371W, strain rom2, active compounds read low 1.01 | S. cerevisiae deletion strains, locus YLR384C, strain iki3, active compounds read low 0.945 | S. cerevisiae deletion strains, locus YLR418C, strain cdc73, active compounds read low 1.03 | S. cerevisiae deletion strains, locus YML016C, strain PPZ1, active compounds read low 0.999 | S. cerevisiae deletion strains, locus YML032C, strain rad52, active compounds read low 1.01 | S. cerevisiae deletion strains, locus YML120C, strain ndi1, active compounds read low 0.958 | S. cerevisiae deletion strains, locus YML124C, strain tub3, active compounds read low 1 | S. cerevisiae deletion strains, locus YMR058W, strain fet3, active compounds read low 0.947 | S. cerevisiae deletion strains, locus YMR078C, strain ctf18, active compounds read low 1.01 | S. cerevisiae deletion strains, locus YMR125W, strain sto1, active compounds read low 0.913 | S. cerevisiae deletion strains, locus YMR129W, active compounds read low 0.944 | S. cerevisiae deletion strains, locus YMR205C, strain PFK2, active compounds read low 0.955 | S. cerevisiae deletion strains, locus YMR223W, strain ubp8, active compounds read low 1.01 | S. cerevisiae deletion strains, locus YMR263W, strain SAP30, active compounds read low 0.989 | S. cerevisiae deletion strains, locus YMR307W, strain GAS1, active compounds read low 1 | S. cerevisiae deletion strains, locus YNL067W, strain RPL9B, active compounds read low 0.997 | S. cerevisiae deletion strains, locus YNL071W, strain lat1, active compounds read low 0.935 | S. cerevisiae deletion strains, locus YNL128W, strain TEP1, active compounds read low 1.01 | S. cerevisiae deletion strains, locus YNL153C, strain GIM3, active compounds read low 0.997 | S. cerevisiae deletion strains, locus YNL209W, strain ssb2, active compounds read low 0.971 | S. cerevisiae deletion strains, locus YNL233W, strain BNI4, active compounds read low 0.971 | S. cerevisiae deletion strains, locus YNL248C, strain rpa49, active compounds read low 0.941 | S. cerevisiae deletion strains, locus YNL250W, strain rad50, active compounds read low 1 | S. cerevisiae deletion strains, locus YNL271C, strain bni1, active compounds read low 0.996 | S. cerevisiae deletion strains, locus YNL298W, strain CLA4, active compounds read low 0.976 | S. cerevisiae deletion strains, locus YNL307C, strain MCK1, active compounds read low 1.01 | S. cerevisiae deletion strains, locus YNL322C, strain KRE1, active compounds read low 0.994 | S. cerevisiae deletion strains, locus YNR049C, strain mso1, active compounds read low 0.929 | S. cerevisiae deletion strains, locus YNR052C, strain pop2, active compounds read low 1.01 | S. cerevisiae deletion strains, locus YOL006C, strain TOP1, active compounds read low 1.04 | S. cerevisiae deletion strains, locus YOL012C, strain htz1 1.19 | S. cerevisiae deletion strains, locus YOL147C, strain pex11, active compounds read low 1.01 | S. cerevisiae deletion strains, locus YOR001W, strain rrp6, active compounds read low 0.953 | S. cerevisiae deletion strains, locus YOR061W, strain CKA2, active compounds read low 0.999 | S. cerevisiae deletion strains, locus YOR069W, strain VPS5, active compounds read low 1 | S. cerevisiae deletion strains, locus YOR070C, strain gyp1, active compounds read low 0.947 | S. cerevisiae deletion strains, locus YOR080W, strain dia2, active compounds read low 0.925 | S. cerevisiae deletion strains, locus YOR083W, strain WHI5, active compounds read low 0.956 | S. cerevisiae deletion strains, locus YOR106W, strain vam3, active compounds read low 0.942 | S. cerevisiae deletion strains, locus YOR136W, strain idh2, active compounds read low 1.02 | S. cerevisiae deletion strains, locus YOR144C, strain elg1, active compounds read low 1.02 | S. cerevisiae deletion strains, locus YOR184W, strain ser1, active compounds read low 1.03 | S. cerevisiae deletion strains, locus YOR265W, strain rbl2, active compounds read low 0.943 | S. cerevisiae deletion strains, locus YOR270C, strain vph1, active compounds read low 0.971 | S. cerevisiae deletion strains, locus YOR290C, strain snf2, active compounds read low 0.962 | S. cerevisiae deletion strains, locus YOR316C, strain cot1, active compounds read low 1.01 | S. cerevisiae deletion strains, locus YPL051W, strain arl3, active compounds read low 0.943 | S. cerevisiae deletion strains, locus YPL055C, strain LGE1, active compounds read low 1.01 | S. cerevisiae deletion strains, locus YPL078C, strain atp4, active compounds read low 0.93 | S. cerevisiae deletion strains, locus YPL106C, strain sse1, active compounds read low 1.03 | S. cerevisiae deletion strains, locus YPL240C, strain hsp82, active compounds read low 0.937 | S. cerevisiae deletion strains, locus YPL241C, strain CIN2, active compounds read low 1 | S. cerevisiae deletion strains, locus YPR119W, strain clb2, active compounds read low 1.01 | S. cerevisiae deletion strains, locus YPR141C, strain kar3, active compounds read low 1.01 | S. cerevisiae deletion strains, locus YPR163C, strain tif3, active compounds read low 1.02 | S. cerevisiae deletion strains, locus YPR167C, strain met16, active compounds read low 1.05 | S. cerevisiae deletion strains, strain wtn01, active compounds read low 1.01 | S. cerevisiae strains, strain wild type, active compounds read low 1
